Drawing on ChEMBL document CHEMBL2218924, “A broad activity screen in support of a chemogenomic map for kinase signalling research and drug discovery” (Biochem J, 2013), this text covers residual activity for 6 compounds.

In assay [1] the target is Tyrosine-protein kinase SYK (Homo sapiens) (UniProt P43405). The conditions noted are these: at 10 µM.
Assay [2] has as its target T1, Mitogen-activated protein kinase kinase kinase 7 (Homo sapiens) (UniProt O43318).
T1 sequence (whole entry): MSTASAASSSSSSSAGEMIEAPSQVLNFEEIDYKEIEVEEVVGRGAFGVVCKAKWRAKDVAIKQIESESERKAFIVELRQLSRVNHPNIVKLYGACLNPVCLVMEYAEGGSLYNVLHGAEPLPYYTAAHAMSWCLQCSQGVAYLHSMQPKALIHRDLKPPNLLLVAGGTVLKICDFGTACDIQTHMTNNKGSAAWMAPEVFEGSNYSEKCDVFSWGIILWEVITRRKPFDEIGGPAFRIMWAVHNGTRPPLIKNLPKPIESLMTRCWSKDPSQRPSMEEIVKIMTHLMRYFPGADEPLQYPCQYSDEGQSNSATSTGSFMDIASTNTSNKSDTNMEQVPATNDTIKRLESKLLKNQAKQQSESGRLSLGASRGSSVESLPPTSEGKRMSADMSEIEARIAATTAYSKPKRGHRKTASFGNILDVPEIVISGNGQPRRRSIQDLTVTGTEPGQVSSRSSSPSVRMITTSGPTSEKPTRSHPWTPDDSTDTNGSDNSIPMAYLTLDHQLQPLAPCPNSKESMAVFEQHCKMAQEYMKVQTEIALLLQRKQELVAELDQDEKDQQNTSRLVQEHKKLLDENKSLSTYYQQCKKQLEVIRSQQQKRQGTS
Particulars: at 1 µM.

Assay [3] concerns the target T1, Mitogen-activated protein kinase kinase kinase 7 (Homo sapiens). Particulars: at 10 µM.
Assay [4] deals with T2, Serine/threonine-protein kinase TAO1 (Homo sapiens) (UniProt Q7L7X3).
T2 sequence (whole entry): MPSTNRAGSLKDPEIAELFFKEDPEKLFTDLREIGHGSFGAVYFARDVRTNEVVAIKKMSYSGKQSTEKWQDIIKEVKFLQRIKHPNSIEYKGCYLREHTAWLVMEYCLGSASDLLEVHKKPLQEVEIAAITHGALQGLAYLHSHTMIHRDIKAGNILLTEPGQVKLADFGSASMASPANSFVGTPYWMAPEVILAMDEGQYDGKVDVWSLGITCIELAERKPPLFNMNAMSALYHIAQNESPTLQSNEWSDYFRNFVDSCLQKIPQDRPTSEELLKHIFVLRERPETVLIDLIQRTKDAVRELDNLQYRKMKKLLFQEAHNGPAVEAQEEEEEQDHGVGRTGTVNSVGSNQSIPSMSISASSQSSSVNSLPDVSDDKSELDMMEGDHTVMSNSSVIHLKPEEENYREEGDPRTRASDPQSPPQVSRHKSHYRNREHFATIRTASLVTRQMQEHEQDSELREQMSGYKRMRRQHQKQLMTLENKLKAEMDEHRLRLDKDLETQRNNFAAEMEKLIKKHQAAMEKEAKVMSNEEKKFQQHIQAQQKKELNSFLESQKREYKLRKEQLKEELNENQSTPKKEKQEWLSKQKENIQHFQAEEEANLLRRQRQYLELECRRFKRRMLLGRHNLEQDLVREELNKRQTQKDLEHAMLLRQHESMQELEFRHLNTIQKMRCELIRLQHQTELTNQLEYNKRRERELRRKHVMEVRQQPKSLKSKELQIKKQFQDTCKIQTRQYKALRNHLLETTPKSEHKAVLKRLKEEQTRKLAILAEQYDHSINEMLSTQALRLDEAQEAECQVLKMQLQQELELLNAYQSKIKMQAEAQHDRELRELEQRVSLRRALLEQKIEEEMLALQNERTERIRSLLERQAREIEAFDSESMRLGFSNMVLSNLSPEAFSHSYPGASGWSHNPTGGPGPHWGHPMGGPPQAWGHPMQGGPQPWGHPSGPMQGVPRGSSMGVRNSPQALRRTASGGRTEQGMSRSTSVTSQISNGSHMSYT
Particulars: at 1 µM.

For assay [5], the target named is T2, Serine/threonine-protein kinase TAO1 (Homo sapiens). Particulars: at 10 µM.
Assay [6] addresses T3, Serine/threonine-protein kinase TAO3 (Homo sapiens) (UniProt Q9H2K8).
T3 sequence (whole entry): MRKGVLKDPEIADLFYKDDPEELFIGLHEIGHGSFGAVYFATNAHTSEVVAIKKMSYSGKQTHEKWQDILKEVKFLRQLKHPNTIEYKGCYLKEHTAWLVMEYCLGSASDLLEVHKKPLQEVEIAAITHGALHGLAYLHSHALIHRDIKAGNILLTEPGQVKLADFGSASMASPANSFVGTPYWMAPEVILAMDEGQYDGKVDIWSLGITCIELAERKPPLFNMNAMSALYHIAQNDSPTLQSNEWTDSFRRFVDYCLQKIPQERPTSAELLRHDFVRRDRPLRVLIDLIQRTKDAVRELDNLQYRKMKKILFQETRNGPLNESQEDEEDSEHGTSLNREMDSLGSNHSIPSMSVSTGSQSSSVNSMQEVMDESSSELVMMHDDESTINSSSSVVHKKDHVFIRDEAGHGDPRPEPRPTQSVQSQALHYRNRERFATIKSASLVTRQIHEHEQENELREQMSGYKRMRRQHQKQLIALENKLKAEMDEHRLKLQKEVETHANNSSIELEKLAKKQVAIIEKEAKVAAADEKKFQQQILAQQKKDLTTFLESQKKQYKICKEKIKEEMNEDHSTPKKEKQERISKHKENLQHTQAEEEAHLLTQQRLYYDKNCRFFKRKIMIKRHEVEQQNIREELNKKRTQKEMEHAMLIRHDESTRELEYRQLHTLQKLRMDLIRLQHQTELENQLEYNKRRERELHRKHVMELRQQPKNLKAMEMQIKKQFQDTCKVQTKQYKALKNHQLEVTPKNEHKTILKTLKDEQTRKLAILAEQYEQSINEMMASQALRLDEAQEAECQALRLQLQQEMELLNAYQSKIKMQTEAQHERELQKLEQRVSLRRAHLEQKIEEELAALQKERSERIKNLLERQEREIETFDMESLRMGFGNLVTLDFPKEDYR
Particulars: at 1 µM.

The target of assay [7] is T3, Serine/threonine-protein kinase TAO3 (Homo sapiens). Particulars: at 10 µM.
Assay [8] addresses T4, Serine/threonine-protein kinase TBK1 (Homo sapiens) (UniProt Q9UHD2).
T4 sequence (whole entry): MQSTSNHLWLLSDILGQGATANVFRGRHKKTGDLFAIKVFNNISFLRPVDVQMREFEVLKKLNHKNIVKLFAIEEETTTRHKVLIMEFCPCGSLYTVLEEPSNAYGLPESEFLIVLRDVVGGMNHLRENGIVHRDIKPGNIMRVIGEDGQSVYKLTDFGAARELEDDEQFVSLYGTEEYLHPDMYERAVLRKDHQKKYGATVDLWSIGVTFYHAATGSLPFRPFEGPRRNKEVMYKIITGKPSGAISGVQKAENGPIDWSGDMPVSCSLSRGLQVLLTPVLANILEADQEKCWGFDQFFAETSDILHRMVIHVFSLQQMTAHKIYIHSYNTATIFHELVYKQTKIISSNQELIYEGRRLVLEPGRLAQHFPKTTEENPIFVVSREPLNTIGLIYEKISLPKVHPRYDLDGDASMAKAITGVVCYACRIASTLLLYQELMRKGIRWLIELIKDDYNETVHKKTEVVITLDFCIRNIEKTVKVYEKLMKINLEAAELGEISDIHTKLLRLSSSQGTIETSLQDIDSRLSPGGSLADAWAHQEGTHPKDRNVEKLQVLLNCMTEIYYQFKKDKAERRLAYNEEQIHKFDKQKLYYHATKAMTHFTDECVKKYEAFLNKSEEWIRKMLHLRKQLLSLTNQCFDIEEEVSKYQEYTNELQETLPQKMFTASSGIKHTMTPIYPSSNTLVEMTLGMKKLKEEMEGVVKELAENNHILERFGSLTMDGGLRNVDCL
The conditions noted are these: at 1 µM.

In assay [9] the target is T5, Serine/threonine-protein kinase TAO2 (Homo sapiens) (UniProt Q9UL54).
T5 sequence (whole entry): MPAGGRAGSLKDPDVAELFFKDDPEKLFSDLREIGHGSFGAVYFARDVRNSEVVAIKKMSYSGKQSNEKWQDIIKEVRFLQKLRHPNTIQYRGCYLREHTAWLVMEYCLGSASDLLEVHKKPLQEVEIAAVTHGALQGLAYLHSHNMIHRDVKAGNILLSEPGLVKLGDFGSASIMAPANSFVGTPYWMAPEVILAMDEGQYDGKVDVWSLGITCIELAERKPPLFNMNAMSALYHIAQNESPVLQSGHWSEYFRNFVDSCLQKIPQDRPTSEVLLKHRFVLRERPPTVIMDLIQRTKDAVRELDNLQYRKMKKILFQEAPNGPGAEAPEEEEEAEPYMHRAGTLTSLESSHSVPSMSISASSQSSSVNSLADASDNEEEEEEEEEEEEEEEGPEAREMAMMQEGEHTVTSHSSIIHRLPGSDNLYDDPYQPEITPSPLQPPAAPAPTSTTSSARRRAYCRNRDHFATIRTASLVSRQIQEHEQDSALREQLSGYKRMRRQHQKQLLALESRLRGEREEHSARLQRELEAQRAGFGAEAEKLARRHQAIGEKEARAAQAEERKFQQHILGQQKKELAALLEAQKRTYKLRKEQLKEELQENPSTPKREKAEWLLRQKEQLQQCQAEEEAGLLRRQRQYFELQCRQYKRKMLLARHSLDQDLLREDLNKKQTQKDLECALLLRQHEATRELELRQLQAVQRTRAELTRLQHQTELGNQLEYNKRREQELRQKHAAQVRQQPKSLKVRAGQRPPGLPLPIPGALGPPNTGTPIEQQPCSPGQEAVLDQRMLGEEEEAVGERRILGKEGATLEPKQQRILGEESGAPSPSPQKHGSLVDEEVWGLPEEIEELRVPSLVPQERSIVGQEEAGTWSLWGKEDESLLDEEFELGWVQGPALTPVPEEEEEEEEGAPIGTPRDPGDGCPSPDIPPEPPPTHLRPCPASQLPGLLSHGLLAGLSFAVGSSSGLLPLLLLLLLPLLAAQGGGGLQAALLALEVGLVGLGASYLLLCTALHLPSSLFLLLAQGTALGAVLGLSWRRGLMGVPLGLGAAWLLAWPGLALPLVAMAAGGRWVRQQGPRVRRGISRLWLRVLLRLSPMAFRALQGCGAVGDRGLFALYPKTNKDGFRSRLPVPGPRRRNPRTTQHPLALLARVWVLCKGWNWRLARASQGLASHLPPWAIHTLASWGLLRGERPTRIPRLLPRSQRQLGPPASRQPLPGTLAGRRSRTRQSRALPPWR
Particulars: at 1 µM.

Assay [10] deals with T5, Serine/threonine-protein kinase TAO2 (Homo sapiens). The conditions noted are these: at 10 µM.

For `CCN(CC)CCNC(=O)c1c(C)[nH]c(/C=C2\C(=O)Nc3ccc(Cl)cc32)c1C`, the residual activity in assay [1] is 33%; in assay [2], 4%; in assay [3] it was -3%; in assay [4] it was 71%; in assay [5] it was 18%; in [6], 79%. In addition, the figures for the residual activity in assay [7] and in assay [8] were 24% and 15%, respectively.
Regarding `COc1ccc(-c2cnc3c(-c4ccsc4)cnn3c2)cc1`, the residual activity in assay [1] came out at 95%; in [2] it was 99%; in [3] it was 97%; in assay [4] it was 97%; in [5] it was 97%; in assay [8], 97%.
Turning to `O=C1NC(=O)c2c1c1c3ccccc3[nH]c1n1cncc21`, the residual activity in assay [1] is 25%; in assay [2], 55%; in assay [3], 30%; in [9] it was 88%; in [10], 69%; in [6] it was 69%. In addition, the residual activity turned out to be 63% in [7] and 53% in assay [8].
For `COc1cc2nccc(Oc3ccc(NC(=S)NC(=O)c4ccccc4C)cc3)c2cc1OC`, the residual activity in assay [1] came to 65%; in assay [2] it was 87%; in assay [3], 87%; in assay [4], 91%; in assay [5] it was 71%; in assay [9] it was 89%. Moreover, the residual activity in assay [10] came to 75%; in assay [6] it was 78%; in assay [7] it was 67%; in [8], 57%.
`Nc1ncnc2c1cnn2-c1ccccc1`: the residual activity in assay [1] was found to be 92%; in assay [2], 89%; in [3] it was 88%; in assay [4], 94%; in assay [5], 80%; in assay [6], 100%. In addition, in assay [7], the residual activity was 87%.
Regarding `CCCCc1c(-c2ccc(OC)cc2)[nH]c2nccnc12`, the residual activity in [1] was 39%; in assay [3], 86%; in [4], 48%; in [5], 48%; in [9] it was 64%; in assay [10], 82%. The residual activity turned out to be 81% in assay [6], 90% in [7] and 61% in [8].
